{
  "source": "ChEMBL document CHEMBL4513141",
  "about": "“CO-ADD screening of NIH (USA) - Clinical Collection” (2021)",
  "key": {"Klebsiella pneumoniae": {"tested_on": "Klebsiella pneumoniae", "settings": "Concentration 20 uM; ASSAY_TEST Inhibition of Bacterial Growth; detection method Absorption (OD600); MEDIA CAMHB; plate type 384well; NBS; CORNING #3640; time 18 hr"}, "Candida albicans": {"tested_on": "Candida albicans", "settings": "20 µM"}, "Cryptococcus neoformans": {"tested_on": "Cryptococcus neoformans", "settings": "Concentration 20 uM; ASSAY_TEST Inhibition of Fungal Growth; detection method Resazurin; Absorption (OD600-OD570); plate type 384well; NBS; CORNING #3640"}},
  "note": "Measured potencies and affinities stand elsewhere.",
  "data": [
    {"compound": "CCCC(C)(COC(N)=O)COC(=O)NC(C)C", "note": "(stereo not given) [CARISOPRODOL]", "values": [
      {"measurement": "Inhibition", "setting": "Klebsiella pneumoniae", "value": 4.45, "unit": "%"},
      {"measurement": "Inhibition", "setting": "Candida albicans", "value": 4.69, "unit": "%"},
      {"measurement": "Inhibition", "setting": "Cryptococcus neoformans", "value": 4.79, "unit": "%"}
    ]},
    {"compound": "COc1cc(N)c(Cl)cc1C(=O)NC1CN2CCC1CC2.Cl.O", "note": "(stereo not given) [ZACOPRIDE HYDROCHLORIDE]", "values": [
      {"measurement": "Inhibition", "setting": "Klebsiella pneumoniae", "value": -4, "unit": "%"},
      {"measurement": "Inhibition", "setting": "Candida albicans", "value": 5.47, "unit": "%"},
      {"measurement": "Inhibition", "setting": "Cryptococcus neoformans", "value": 0.38, "unit": "%"}
    ]},
    {"compound": "CC(=O)[C@H]1CC[C@H]2[C@@H]3CCC4=CC(=O)CC[C@]4(C)[C@H]3CC[C@]12C", "note": "[PROGESTERONE]", "values": [
      {"measurement": "Inhibition", "setting": "Klebsiella pneumoniae", "value": 23.48, "unit": "%"},
      {"measurement": "Inhibition", "setting": "Candida albicans", "value": 11.4, "unit": "%"},
      {"measurement": "Inhibition", "setting": "Cryptococcus neoformans", "value": -1.48, "unit": "%"}
    ]},
    {"compound": "C[N+]1(CCC(C(N)=O)(c2ccccc2)c2ccccc2)CCCCC1.[Br-]", "note": "[FENPIVERINIUM BROMIDE]", "values": [
      {"measurement": "Inhibition", "setting": "Klebsiella pneumoniae", "value": -3.21, "unit": "%"},
      {"measurement": "Inhibition", "setting": "Candida albicans", "value": 3.32, "unit": "%"},
      {"measurement": "Inhibition", "setting": "Cryptococcus neoformans", "value": -1.41, "unit": "%"}
    ]},
    {"compound": "COc1ccc2[nH]cc(CCN)c2c1", "note": "[5-METHOXYTRYPTAMINE]", "values": [
      {"measurement": "Inhibition", "setting": "Klebsiella pneumoniae", "value": 5.41, "unit": "%"},
      {"measurement": "Inhibition", "setting": "Candida albicans", "value": 3.97, "unit": "%"},
      {"measurement": "Inhibition", "setting": "Cryptococcus neoformans", "value": -39.41, "unit": "%"}
    ]},
    {"compound": "C[C@H](CCC(=O)O)[C@H]1CC[C@H]2[C@@H]3[C@@H](O)C[C@@H]4C[C@H](O)CC[C@]4(C)[C@H]3CC[C@]12C", "note": "[URSODIOL]", "values": [
      {"measurement": "Inhibition", "setting": "Klebsiella pneumoniae", "value": 5.07, "unit": "%"},
      {"measurement": "Inhibition", "setting": "Candida albicans", "value": 3.21, "unit": "%"},
      {"measurement": "Inhibition", "setting": "Cryptococcus neoformans", "value": -2.96, "unit": "%"}
    ]},
    {"compound": "CC(C)CC(N(C)C)C1(c2ccc(Cl)cc2)CCC1", "note": "(stereo not given) [SIBUTRAMINE]", "values": [
      {"measurement": "Inhibition", "setting": "Klebsiella pneumoniae", "value": 10.19, "unit": "%"},
      {"measurement": "Inhibition", "setting": "Candida albicans", "value": 2.06, "unit": "%"},
      {"measurement": "Inhibition", "setting": "Cryptococcus neoformans", "value": 1.52, "unit": "%"}
    ]},
    {"compound": "C=C(C)CN1CC[C@]23c4c5ccc(O)c4O[C@H]2c2[nH]c4ccccc4c2C[C@@]3(O)C1C5.Cl.O", "values": [
      {"measurement": "Inhibition", "setting": "Klebsiella pneumoniae", "value": 12.32, "unit": "%"},
      {"measurement": "Inhibition", "setting": "Candida albicans", "value": 1.9, "unit": "%"},
      {"measurement": "Inhibition", "setting": "Cryptococcus neoformans", "value": -7.24, "unit": "%"}
    ]},
    {"compound": "COc1ccc2[nH]cc(C3=CCNCC3)c2c1.COc1ccc2[nH]cc(C3=CCNCC3)c2c1.O=C(O)CCC(=O)O", "values": [
      {"measurement": "Inhibition", "setting": "Klebsiella pneumoniae", "value": 15.57, "unit": "%"},
      {"measurement": "Inhibition", "setting": "Candida albicans", "value": 3.46, "unit": "%"},
      {"measurement": "Inhibition", "setting": "Cryptococcus neoformans", "value": -20.08, "unit": "%"}
    ]},
    {"compound": "COc1ccc(CCN)cc1OC", "values": [
      {"measurement": "Inhibition", "setting": "Klebsiella pneumoniae", "value": 8.69, "unit": "%"},
      {"measurement": "Inhibition", "setting": "Candida albicans", "value": 2.72, "unit": "%"},
      {"measurement": "Inhibition", "setting": "Cryptococcus neoformans", "value": -1.54, "unit": "%"}
    ]},
    {"compound": "Cc1ccc(-c2nc3ccc(C)cn3c2CC(=O)N(C)C)cc1.Cc1ccc(-c2nc3ccc(C)cn3c2CC(=O)N(C)C)cc1.O=C(O)C(O)C(O)C(=O)O", "note": "[ZOLPIDEM TARTRATE]", "values": [
      {"measurement": "Inhibition", "setting": "Klebsiella pneumoniae", "value": 6.38, "unit": "%"},
      {"measurement": "Inhibition", "setting": "Candida albicans", "value": 4.32, "unit": "%"},
      {"measurement": "Inhibition", "setting": "Cryptococcus neoformans", "value": -1.23, "unit": "%"}
    ]},
    {"compound": "c1ccc(Cn2ccnc2)cc1", "values": [
      {"measurement": "Inhibition", "setting": "Klebsiella pneumoniae", "value": 8.34, "unit": "%"},
      {"measurement": "Inhibition", "setting": "Candida albicans", "value": 2.99, "unit": "%"},
      {"measurement": "Inhibition", "setting": "Cryptococcus neoformans", "value": 0.79, "unit": "%"}
    ]},
    {"compound": "C[C@]12Cc3c[nH]nc3C[C@@H]1CC[C@@H]1[C@@H]2CC[C@@]2(C)[C@H]1CC[C@]2(C)O", "note": "[STANOZOLOL]", "values": [
      {"measurement": "Inhibition", "setting": "Klebsiella pneumoniae", "value": 7.49, "unit": "%"},
      {"measurement": "Inhibition", "setting": "Candida albicans", "value": 8.82, "unit": "%"},
      {"measurement": "Inhibition", "setting": "Cryptococcus neoformans", "value": -7.23, "unit": "%"}
    ]},
    {"compound": "CN1[C@@H]2CC[C@H]1CC(OC(=O)C(CO)c1ccccc1)C2", "note": "(stereo not given in full)", "values": [
      {"measurement": "Inhibition", "setting": "Klebsiella pneumoniae", "value": 9.61, "unit": "%"},
      {"measurement": "Inhibition", "setting": "Candida albicans", "value": 0.86, "unit": "%"},
      {"measurement": "Inhibition", "setting": "Cryptococcus neoformans", "value": -0.25, "unit": "%"}
    ]},
    {"compound": "Cl.O.Oc1cc2c(cc1O)[C@H]1c3ccccc3CN[C@@H]1CC2", "values": [
      {"measurement": "Inhibition", "setting": "Klebsiella pneumoniae", "value": 11.23, "unit": "%"},
      {"measurement": "Inhibition", "setting": "Candida albicans", "value": 1.34, "unit": "%"},
      {"measurement": "Inhibition", "setting": "Cryptococcus neoformans", "value": -4.18, "unit": "%"}
    ]},
    {"compound": "N=C(NCc1ccc(Cl)cc1)SCCCc1c[nH]cn1", "note": "[CLOBENPROPIT]", "values": [
      {"measurement": "Inhibition", "setting": "Klebsiella pneumoniae", "value": 6.85, "unit": "%"},
      {"measurement": "Inhibition", "setting": "Candida albicans", "value": 2.99, "unit": "%"},
      {"measurement": "Inhibition", "setting": "Cryptococcus neoformans", "value": -0.61, "unit": "%"}
    ]},
    {"compound": "CN1CCN(C(=O)O[C@H]2c3nccnc3C(=O)N2c2ccc(Cl)cn2)CC1", "note": "[ESZOPICLONE]", "values": [
      {"measurement": "Inhibition", "setting": "Klebsiella pneumoniae", "value": -5.59, "unit": "%"},
      {"measurement": "Inhibition", "setting": "Candida albicans", "value": 0.3, "unit": "%"},
      {"measurement": "Inhibition", "setting": "Cryptococcus neoformans", "value": 4.31, "unit": "%"}
    ]},
    {"compound": "C[C@H](CCC(=O)O)[C@H]1CC[C@H]2[C@@H]3C(=O)C[C@@H]4CC(=O)CC[C@]4(C)[C@H]3CC(=O)[C@]12C", "note": "[DEHYDROCHOLIC ACID]", "values": [
      {"measurement": "Inhibition", "setting": "Klebsiella pneumoniae", "value": 5.88, "unit": "%"},
      {"measurement": "Inhibition", "setting": "Candida albicans", "value": 3.92, "unit": "%"},
      {"measurement": "Inhibition", "setting": "Cryptococcus neoformans", "value": 2.23, "unit": "%"}
    ]},
    {"compound": "CNC1=Nc2ccc(Cl)cc2C(c2ccccc2)=[N+]([O-])C1", "note": "[CHLORDIAZEPOXIDE]", "values": [
      {"measurement": "Inhibition", "setting": "Klebsiella pneumoniae", "value": 19.46, "unit": "%"},
      {"measurement": "Inhibition", "setting": "Candida albicans", "value": 2.53, "unit": "%"},
      {"measurement": "Inhibition", "setting": "Cryptococcus neoformans", "value": -9.21, "unit": "%"}
    ]},
    {"compound": "CC(C)(C)NCC(O)c1cc(O)cc(O)c1.O=S(=O)(O)O", "note": "(stereo not given)", "values": [
      {"measurement": "Inhibition", "setting": "Klebsiella pneumoniae", "value": 12.1, "unit": "%"},
      {"measurement": "Inhibition", "setting": "Candida albicans", "value": 2.97, "unit": "%"},
      {"measurement": "Inhibition", "setting": "Cryptococcus neoformans", "value": -9.43, "unit": "%"}
    ]},
    {"compound": "CN1C(=O)CN=C(c2ccccc2)c2cc([N+](=O)[O-])ccc21", "note": "[NIMETAZEPAM]", "values": [
      {"measurement": "Inhibition", "setting": "Klebsiella pneumoniae", "value": 13.4, "unit": "%"},
      {"measurement": "Inhibition", "setting": "Candida albicans", "value": 0.89, "unit": "%"},
      {"measurement": "Inhibition", "setting": "Cryptococcus neoformans", "value": -7.7, "unit": "%"}
    ]},
    {"compound": "CC(=O)OC1C([N+]2(C)CCCCC2)C[C@H]2C3CC[C@H]4C[C@H](OC(C)=O)C([N+]5(C)CCCCC5)CC4(C)[C@H]3CCC12C.[Br-].[Br-]", "note": "(stereo not given in full)", "values": [
      {"measurement": "Inhibition", "setting": "Klebsiella pneumoniae", "value": 10.46, "unit": "%"},
      {"measurement": "Inhibition", "setting": "Candida albicans", "value": -0.59, "unit": "%"},
      {"measurement": "Inhibition", "setting": "Cryptococcus neoformans", "value": -9.01, "unit": "%"}
    ]},
    {"compound": "Cc1nnc2n1-c1ccc(Cl)cc1C(c1ccccc1)=NC2", "note": "[ALPRAZOLAM]", "values": [
      {"measurement": "Inhibition", "setting": "Klebsiella pneumoniae", "value": 8.67, "unit": "%"},
      {"measurement": "Inhibition", "setting": "Candida albicans", "value": 1.98, "unit": "%"},
      {"measurement": "Inhibition", "setting": "Cryptococcus neoformans", "value": -4.87, "unit": "%"}
    ]},
    {"compound": "CNC(=O)Oc1ccc2c(c1)[C@]1(C)CCN(C)C1N2C.CNC(=O)Oc1ccc2c(c1)[C@]1(C)CCN(C)C1N2C.O=S(=O)(O)O", "note": "(stereo not given in full)", "values": [
      {"measurement": "Inhibition", "setting": "Klebsiella pneumoniae", "value": 13.28, "unit": "%"},
      {"measurement": "Inhibition", "setting": "Candida albicans", "value": 2.24, "unit": "%"},
      {"measurement": "Inhibition", "setting": "Cryptococcus neoformans", "value": -6.96, "unit": "%"}
    ]},
    {"compound": "Cc1ncc2n1-c1ccc(Cl)cc1C(c1ccccc1F)=NC2.Cl", "note": "[MIDAZOLAM HYDROCHLORIDE]", "values": [
      {"measurement": "Inhibition", "setting": "Klebsiella pneumoniae", "value": 2.84, "unit": "%"},
      {"measurement": "Inhibition", "setting": "Candida albicans", "value": 3.62, "unit": "%"},
      {"measurement": "Inhibition", "setting": "Cryptococcus neoformans", "value": -0.63, "unit": "%"}
    ]}
  ]
}
